Assay outcomes from PubChem BioAssay.
Most compounds without a hit are left out; they make up all but 5.9% or so of the library.
ALR H2O2 inh = inhibitors of human sulfhydryl oxidase ALR. purified ALR, DTT oxidation, H2O2 HRP-luminol luminescence. inhibition, % (test concentration not listed). hit rate 3.8% among 290,000;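 active means mean replicate inhibition above about 79%, with every replicate also reaching it, limit read from the data; inconclusive means only one of the two criteria met; inactive means mean below limit and not every replicate reaching it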
Target sequence (P55789 whole entry, looked up): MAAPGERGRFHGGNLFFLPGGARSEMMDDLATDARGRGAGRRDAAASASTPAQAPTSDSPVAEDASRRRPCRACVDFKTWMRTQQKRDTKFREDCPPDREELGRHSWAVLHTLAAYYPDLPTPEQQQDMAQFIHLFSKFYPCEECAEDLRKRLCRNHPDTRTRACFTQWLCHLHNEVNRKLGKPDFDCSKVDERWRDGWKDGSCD
rCAG binder = binds r(CAG) RNA repeats; r(CAG) RNA repeat, TO-PRO-1 dye displacement fluorescence; inhibition, % at 3 µM; hit rate 1.3% among 370,000; AID 651821;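 active means inhibition above the plate cutoff, the mean of all test compounds on that plate plus 3 SD, cut at about 35% in these data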;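 further: 0% = DMSO alone and 100% = 100 µM mitoxantrone as full dye displacement; higher means more dye released from RNA so lower well fluorescence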
ABHD5 PLIN5 PPI = inhibitors of human ABHD5-perilipin-5 interaction. inhibition, % at 4 µM. hit rate 0.78% among 360,000. Split G. princeps luciferase complementation, luminescence, 4 h;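 active means inhibition above the mean inhibition across every tested compound plus 3 SD, cut at about 22% in these data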;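 further: 0% = DMSO only wells and the 100% control is not disclosed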
PRMT1 inh = PRMT1 (human) inhibition, primary screen | Q99873 | recombinant PRMT1, activity-based probe fluorescence polarization | inhibition, % at 2.79 µM | hit rate 1.3% among 370,000 | AID 652257;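 active means inhibition above about 21% made by adding two undisclosed values, limit read from the data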
Rtt109 Vps75 = blocks Candida albicans Rtt109/Vps75 acetyltransferase activity; Q5AAJ8; purified Rtt109/Vps75, ThioGlo CoA-SH fluorescence, 4 h; inhibition, % at 34.9 µM; hit rate 0.16% among 330,000; AID 540336;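 active means inhibition of at least 50% in every replicate; inconclusive means best replicate reaches 50% inhibition but some replicates fall short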
Target sequence (Q5AAJ8 whole entry, looked up): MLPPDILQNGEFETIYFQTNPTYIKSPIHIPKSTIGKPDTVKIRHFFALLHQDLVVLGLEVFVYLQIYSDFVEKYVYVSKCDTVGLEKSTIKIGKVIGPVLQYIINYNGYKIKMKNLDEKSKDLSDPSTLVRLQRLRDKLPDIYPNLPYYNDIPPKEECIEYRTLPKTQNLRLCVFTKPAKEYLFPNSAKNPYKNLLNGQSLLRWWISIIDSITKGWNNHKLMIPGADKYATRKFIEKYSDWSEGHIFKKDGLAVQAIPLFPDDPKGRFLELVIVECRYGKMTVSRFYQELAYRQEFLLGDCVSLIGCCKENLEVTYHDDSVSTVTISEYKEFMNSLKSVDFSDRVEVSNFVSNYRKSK
LANA-H2B inh = blocks KSHV LANA binding to histone H2A/H2B | Q9QR71 | cell-free LANA-H2A/H2B peptide, fluorescence polarization | inhibition, % (no concentration beside the values) | hit rate 0.6% among 320,000 | AID 2629; in the data active means inhibition mostly above about 10%, no sharp cut-off; inactive means mostly below about 6.7%
The depositor's hits bear a star; u = inconclusive; x = no result shown.

SMILES	ALR H2O2 inh	rCAG binder	ABHD5 PLIN5 PPI	PRMT1 inh	Rtt109 Vps75	LANA-H2B inh
Oc1[nH]c2ccccc2c1C=NCC1CCCO1 (centres undefined)	98*	-2	1	5	2	-1
CCN(c1ccc(NC(=O)c2cccc(S(=O)(=O)N3CCN(C)CC3)c2)cc1)C(C)C	99*	-1	0	3	1	2
COc1cc(/C=C2\SC(=Nc3ccc(O)cc3)NC2=O)cc(OC)c1O	8	16	10	3	-3	11*
CC(C)S(=O)(=O)N1CCCC(c2cc(C(=O)Nc3ccc(F)c(Cl)c3)no2)C1 (centres undefined)	x	3	-2	-1	x	x
CCCCNC(=O)C1C(c2ccc(OC)cc2)=Nc2ccccc2N1C(=O)c1cccnc1 (centres undefined)	x	0	6	-2	x	x
Cc1ccc2c(c1)N(C)/C(=C/c1cccc[n+]1C)S2	97*	-4	-1	7	-9	-96
c1ccc(Nc2ccccc2Nc2ccccn2)nc1	89*	-4	-4	3	1	1
O=C(NCC(=O)N(Cc1ccccc1)C(C(=O)NC1CCCC1)c1cccnc1)c1ccco1 (centres undefined)	-1	-8	14	-2	-8	-4
O=C(Nc1cccc(S(=O)(=O)N2CCCC2)c1)c1cccc(S(=O)(=O)N2CCOCC2)c1	97*	7	2	2	19	-2
C=CCn1c(SCC(=O)c2ccc(O)c(O)c2)nnc1-c1cccnc1	99*	22	-1	11	0	2
CC(C)c1ccc(NC(=O)C(c2ccccc2)N2CCN(C(=O)c3ccco3)CC2)cc1 (centres undefined)	-1	-3	-7	-1	3	2
COc1ccc(C(=O)Nc2nnc(S(=O)(=O)Cc3ccc(F)cc3)s2)cc1	-1	6	6	4	-1	18*
COc1cccc(NC(=S)/C(=C(\[O-])c2ccc([N+](=O)[O-])cc2)[n+]2ccccc2)c1	99*	0	-2	-1	-2	3
Cc1csc(CN(C)C(=O)CC2C(=O)NCCN2Cc2ccccc2C)n1 (centres undefined)	x	5	-5	-2	x	x
CCN(CC)CCN1C(=O)C(O)=C(C(=O)c2ccc(C)o2)C1c1ccccn1 (centres undefined)	-12	x	x	x	x	16*
O=C(CCC1CCCCC1)Nc1ccccc1O	91*	-2	3	-2	-1	-1
COc1ccc(NC(=O)C2CCC(C(C)(C)C)CC2)cc1S(=O)(=O)N1CCOCC1 (centres undefined)	-8	11	15	3	-9	x
C=CC[C@@H](CC(=O)N[C@H](CO)Cc1ccccc1)C(=O)N[C@@H](COC(=O)[C@@H](CC=C)Cc1ccc(F)cc1)Cc1ccccc1	-2	1	2	0	1	175*
O=C(O)c1ccccc1Nc1ccccc1	99*	3	6	4	6	-5
Cc1ccn2c(NC(C)(C)C)c(-c3cccs3)nc2c1	99*	-7	4	-1	-7	-1
O=C(NNS(=O)(=O)c1ccc([N+](=O)[O-])cc1)c1ccccc1	x	0	0	-2	-6	x
CCC(C)NC(=O)CS(=O)Cc1nc(-c2ccccc2C)oc1C (centres undefined)	98*	1	-5	6	-3	1
Cc1ccc(CN2CCSc3ccc(C(=O)NCc4ccccn4)cc32)cc1	98*	-2	4	3	-27	7
Cc1ccccc1C1=C/C(=C(\SS/C(C(=O)c2ccc(OCC(=O)O)c(Cl)c2Cl)=C2\C=C(c3ccccc3C)SS2)C(=O)c2ccc(OCC(=O)O)c(Cl)c2Cl)SS1	x	14	2	1	-2	x
COc1cc(C(O)c2nc(-c3cccc(NC(C)=O)c3)cs2)ccc1F (centres undefined)	x	2	3	-3	x	x
SMILES	ALR H2O2 inh	rCAG binder	ABHD5 PLIN5 PPI	PRMT1 inh	Rtt109 Vps75	LANA-H2B inh
CN(C)S(=O)(=O)c1ccc(C(=O)N2CCN=C2SCc2cccnc2)cc1	99*	-3	-2	7	-5	-4
COc1ccccc1N(C(=O)c1snc(C(N)=O)c1N)C(C(=O)NC1CCCCC1)c1cccc(OC)c1OC (centres undefined)	x	5	-1	-3	53*	7
CCCCCc1ccc(OCCC[n+]2ccccc2)c(CCCCC)c1	-20	7	13	-3	u	-3
Cn1c(=O)c(C(=O)COC(=O)c2cc(-c3ccco3)nc3ccccc23)c(N)n(Cc2ccccc2)c1=O	15	x	x	x	x	1
CN(C)c1ccc(NC(=O)CC(NCc2ccccn2)C(=O)O)cc1 (centres undefined)	100*	1	-4	-1	4	-4
CC1CCN(C2=NN3C(=N)/C(=C\c4ccc(OC(=O)c5ccco5)cc4)C(=O)N=C3S2)CC1	12	27	5	3	-3	2
C[C@H]1[C@@H](OC(=O)Nc2ccc(Br)cc2)CC[C@@]23CCCN2C(=O)CCC[C@@H]13	x	x	x	-4	x	x
CCOc1ccccc1-n1c(=S)sc2c(=O)n(-c3ccccc3)c(=S)[nH]c21	-18	6	-11	78*	7	0
CCCOc1ccc(C(=O)NNC(=S)NC(C)=O)cc1	31	1	1	-1	-2	0
O=C(CSc1nc(=O)n(CCCN2CCOCC2)c2c1CCC2)Nc1cccc(F)c1	97*	-3	-4	3	7	-1
C=CCn1c(SCC(=O)c2ccc(O)c(O)c2)nnc1-c1cccc(C)c1	70	16	-12	7	7	6
CC(C)C[C@H]1CN(CCCC[C@H]2CNC(=O)C(=O)N2CCc2ccccc2)C(=O)C(=O)N1CCc1ccccc1	x	2	-1	7	x	x
O=C(O)c1ccccc1Nc1ccc(OC(F)F)cc1	100*	5	-1	-2	-5	1
CCOC(=O)CSC1=Nc2ccccc2C2=NC(CC(=O)NCc3ccccc3)C(=O)N12 (centres undefined)	98*	5	1	9	3	4
CCOC(=O)C1CCN(C(=S)Nc2ccccc2)CC1	-3	5	10	-1	14	5
COc1ccc(NC2CCCN(C(=O)c3ccc4nccnc4c3)C2)cc1OC (centres undefined)	96*	2	-12	0	5	4
CCOC(=O)c1[nH]c2ccc(OC)cc2c1NC(=O)/C=C/c1ccc2c(c1)OCO2	-2	3	2	0	-7	-3
